MEKK2mut PB1 HTS – signal of MEK5 binding to mutant human MEKK2 PB1 domain. 0.35% of 290,000 active. bead flow cytometry, Alexa488-MEK5 binding to MEKK2 mutant. percent response, % at 10 µM; in the data active means percent response above about 24%, passing the limit was not always enough
CRFR2-BP ag – CRF-BP/CRF-R2 complex agonism; 0.46% of 350,000 active; HEK293 CRF-R2/CRF-BP, calcium dye fluorescence (FLIPR); percent of saturating CRF peptide response; AID 588473; activation, % at 13.2 µM;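 active means activation of at least 50%, plus an integration ratio under a set limit after plate pattern correction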;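 further: plate controls were neutral control wells without compound for no effect and CRF at EC100 for full effect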
CRFBP-R2 block – CRF-BP/CRF-R2 complex antagonism; HEK293 CRF-R2/CRF-BP, CRF-induced calcium fluorescence; inhibition, % at 11.8 µM; 0.59% of 350,000 active; AID 588475;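 active means inhibition of the ligand-induced calcium signal above about 50% at the single tested concentration, limit read from the data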
ABCB6 inh 2 – blocks the human ABCB6 transporter; Q9NP58; K562-ABCB6 porphyrin accumulation, flow cytometry, 1 h; hits give low values; fluorescence ratio to DMSO, % at 10 µM; 0.19% of 360,000 active; AID 602162;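 active means fluorescence ratio to DMSO below 75%, the collection mean minus 3 SD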;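 further: signal is porphyrin accumulated inside mitochondria; 100% equals median channel fluorescence of DMSO control wells; lower ratio means ABCB6 inhibition with less porphyrin fluorescence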
MEKK2 WT-MEK5 – raises or lowers MEK5 binding to wildtype human MEKK2 PB1 domain; 1.1% of 290,000 active; binding response (% of control), % at 10 µM; AID 1531; bead flow cytometry, Alexa488-MEK5 binding to MEKK2 WT; actives lie on both sides; in the data active means binding response below about 67% or above about 130%
MEKK3 PB1 HTS – raises or lowers MEK5 binding to the human MEKK3 PB1 domain | binding response (% of control), % at 10 µM | bead-based flow cytometry, Alexa488-MEK5 binding to MEKK3; actives lie on both sides; 0 = blocked by unlabeled MEK5, 100 = vehicle | 1.4% of 290,000 active | Q99759;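 active means binding response more than 3 SD above or below the average of its plate-row segment, actives on both sides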;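 further: Alexa488 bead fluorescence after subtracting the streptavidin-only scavenger bead signal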
Target sequence (Q99759 whole entry, looked up, the tested form may be a part): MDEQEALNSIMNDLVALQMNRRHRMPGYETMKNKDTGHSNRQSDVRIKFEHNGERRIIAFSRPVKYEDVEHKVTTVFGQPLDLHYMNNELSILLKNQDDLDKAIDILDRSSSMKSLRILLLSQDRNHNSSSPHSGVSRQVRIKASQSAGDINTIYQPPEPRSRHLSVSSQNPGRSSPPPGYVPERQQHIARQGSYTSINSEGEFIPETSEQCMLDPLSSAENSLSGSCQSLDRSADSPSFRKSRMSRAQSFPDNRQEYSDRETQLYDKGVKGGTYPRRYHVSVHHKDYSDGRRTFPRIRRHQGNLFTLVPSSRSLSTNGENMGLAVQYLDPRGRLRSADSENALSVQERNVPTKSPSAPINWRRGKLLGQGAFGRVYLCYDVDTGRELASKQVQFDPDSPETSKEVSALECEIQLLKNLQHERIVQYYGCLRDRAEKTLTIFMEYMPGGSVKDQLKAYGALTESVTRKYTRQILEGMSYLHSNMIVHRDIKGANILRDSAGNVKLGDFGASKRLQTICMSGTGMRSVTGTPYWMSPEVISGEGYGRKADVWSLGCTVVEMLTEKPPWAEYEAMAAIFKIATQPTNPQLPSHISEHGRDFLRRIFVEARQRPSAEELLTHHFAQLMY
MEKK2wt confirm – raises or lowers MEK5 binding to wildtype human MEKK2, retest; shares compounds with MEKK3 PB1 HTS; bead flow cytometry, Alexa488-MEK5 binding to MEKK2 WT; actives lie on both sides; binding response (% of control), % at 10 µM; 2.4% of 5,900 active; AID 1892; in the data active means binding response below about 16% or above about 210%; inactive means in between
MEKK2mut confirm – signal of MEK5 binding to mutant human MEKK2, retest | shares compounds with MEKK3 PB1 HTS | bead flow cytometry, Alexa488-MEK5 binding to MEKK2 mutant | percent response, % at 10 µM | 2% of 5,900 active | AID 1893; in the data active means percent response mostly above about 71%, no sharp cut-off; inactive means mostly below about 38%;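 further: higher means compound restores mutant binding toward wildtype level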
MEKK3-MEK5 inh – confirmation of inhibitors of MEK5 binding to human MEKK3; bead flow cytometry, Alexa488-MEK5 binding to MEKK3; hits give low values; 1.8% of 5,900 active; shares compounds with MEKK3 PB1 HTS; binding response (% of control), % at 10 µM;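 active means binding response below 72% of control, or above a set upper limit, though filed actives all read lower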;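 further: 100% = DMSO only wells and 0% = binding blocked by excess unlabeled MEK5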
* = called active by the depositor; i = inactive; . = no result shown; [ ] = remark or other dose. Shown are actives, neighbours in structure and some others; about 2.9% of the full set was active somewhere.

SMILES	MEKK2mut PB1 HTS	CRFR2-BP ag	CRFBP-R2 block	ABCB6 inh 2	MEKK2 WT-MEK5	MEKK3 PB1 HTS	MEKK2wt confirm	MEKK2mut confirm	MEKK3-MEK5 inh
CCN(CC)c1ccc(C(=O)NNC(=O)CCl)cc1	-18.0	-5.0	3.3	100.0	46.0*[inhibitor]	42.0*[inhibitor]	105.0	5.0	106.0
O=C(CSc1ncnc2ccccc12)c1cccs1	-4.0	-1.5	-1.4	98.0	80.0	63.0*[inhibitor]	103.0	1.0	100.0
CCOC(=O)C(C(=O)Nc1cccc(C)c1)C1CCCCC1 (stereo not given)	-34.0	0.2	-31.4	101.0	-4.0*[inhibitor]	99.0	103.0	2.0	109.0
O=C(NCc1ccco1)c1ccc(S(=O)(=O)N2CCCCC2)cc1	0.0	-0.1	-2.5	101.0	114.0	130.0*	106.0	5.0	106.0
Cc1cccc2sc(N(CCCN(C)C)C(=O)c3ccco3)nc12	6.0	7.9	-15.8	99.0	110.0	101.0	.	.	.
C/C(=N\NC(=O)CNC(=O)C(c1ccccc1)c1ccccc1)c1ccccc1	9.0	0.4	10.7	97.0	101.0	100.0	.	.	.
CCCC(=O)Nc1ccc(S(=O)(=O)Nc2cc(OC)ncn2)cc1	3.0	-1.0	-7.3	98.0	103.0	102.0	.	.	.
CCC1=NC(c2ccc(OC)cc2)N(O)C1(C)C (stereo not given)	-13.0	-0.7	2.1	101.0	93.0	80.0*[inhibitor]	97.0	10.0	99.0
CN(c1ccc(F)cc1)S(=O)(=O)c1ccc(Cl)c(C(=O)Nc2ccncc2)c1	.	0.1	-0.4	101.0	.	.	.	.	.
CCOC(=O)c1cc(-c2ccccc2)nc2nc(N(CC)CC)sc12	-3.0	0.2	-2.4	98.0	90.0	98.0	.	.	.
O=C(NCc1cccs1)c1cc(-c2ccc(O)cc2)on1	-17.0	9.8	-25.8	98.0	55.0	46.0*[inhibitor]	101.0	1.0	105.0
CC(=O)Nc1ccc2nc(-c3ccc(Br)o3)[nH]c2c1	-3.0	1.6	6.1	100.0	63.0*[inhibitor]	66.0*[inhibitor]	104.0	9.0	104.0
CCn1ncc(Cl)c1C(=O)NC(=S)Nc1ccccc1Br	7.0	25.0	-63.2	103.0	108.0	106.0	.	.	.
CC(Sc1n[nH]c(-c2cccs2)n1)C(=O)Nc1ccc(C(N)=O)cc1 (stereo not given)	.	0.5	-3.2	97.0	.	.	.	.	.
Cc1ccc(C(=O)Nc2ccc(C(=O)O)cc2NC(=O)c2ccc(C)cc2)cc1	0.0	-2.3	-0.3	96.0	101.0	103.0	.	.	.
CC(=NO)c1ccc2c(c1)Cc1cc([N+](=O)[O-])ccc1-2	.	-2.1	43.2	106.0	.	.	.	.	.
O=C(Nc1ccc(Oc2ncnc3cc(Cl)ccc23)nc1)c1cccs1	-17.0	-3.1	6.2	95.0	93.0	87.0	.	.	.
O=S1(=O)CC(O)C(Nc2ccc(Cl)cc2)C1 (stereo not given)	-4.0	-1.8	13.5	94.0	67.0	49.0*[inhibitor]	96.0	-9.0	97.0
COC(=O)c1cc(NC(=O)c2ccc(F)cc2)cc(C(=O)OC)c1	103.0*	-0.3	-3.1	101.0	.	89.0	98.0	-2.0	98.0
O=C(CCCC(=O)NC1CCCC1)NC1CCCC1	-2.0	-1.7	16.9	99.0	96.0	94.0	.	.	.
CCc1c(C)nc2c(Br)cccc2c1SCCC#N	2.0	0.4	-2.8	94.0	102.0	143.0*	102.0	-2.0	101.0
